Measured values: the supplement of paper PMC3334620
Whole data set: some 33,000 sequences, median “E-score (-0.5 to 0.5)” near -0.012, cut for the highest 2% near 0.29. The sample holds the highest values, similar sequences and a random draw of the others, so the mix is not that of the screen.

target: T1, Ybr033w (UniProt P38073); assay: PBM E-score (8-mer binding enrichment) (E-score (-0.5 to 0.5)); higher = stronger / more preferred TF binding; conditions: protein concentration: 200 nM; construct: GST-full length
T1 sequence: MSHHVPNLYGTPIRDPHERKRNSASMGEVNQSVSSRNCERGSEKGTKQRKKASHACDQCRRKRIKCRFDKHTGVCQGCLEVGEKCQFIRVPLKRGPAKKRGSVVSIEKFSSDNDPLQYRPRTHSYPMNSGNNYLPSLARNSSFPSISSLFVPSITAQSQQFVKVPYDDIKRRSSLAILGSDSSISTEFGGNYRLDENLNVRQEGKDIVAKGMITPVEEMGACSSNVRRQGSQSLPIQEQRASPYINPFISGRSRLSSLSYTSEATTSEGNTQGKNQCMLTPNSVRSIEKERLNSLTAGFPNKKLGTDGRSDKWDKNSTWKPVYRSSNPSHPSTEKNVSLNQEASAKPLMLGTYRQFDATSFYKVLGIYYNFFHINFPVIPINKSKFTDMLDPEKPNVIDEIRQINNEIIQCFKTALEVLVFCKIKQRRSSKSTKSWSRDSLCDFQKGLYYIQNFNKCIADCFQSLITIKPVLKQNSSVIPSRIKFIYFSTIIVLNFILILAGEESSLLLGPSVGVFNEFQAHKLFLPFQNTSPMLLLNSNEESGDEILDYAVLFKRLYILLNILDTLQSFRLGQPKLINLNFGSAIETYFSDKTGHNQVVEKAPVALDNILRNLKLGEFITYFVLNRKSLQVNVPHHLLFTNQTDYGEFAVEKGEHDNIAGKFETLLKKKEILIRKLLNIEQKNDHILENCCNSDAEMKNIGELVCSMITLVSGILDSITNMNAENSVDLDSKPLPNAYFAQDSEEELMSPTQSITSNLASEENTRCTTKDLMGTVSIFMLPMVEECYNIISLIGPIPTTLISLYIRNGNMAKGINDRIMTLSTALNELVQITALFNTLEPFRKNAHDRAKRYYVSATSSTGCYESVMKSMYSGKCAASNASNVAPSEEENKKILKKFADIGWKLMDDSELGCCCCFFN
In short: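 Bound GST-tagged yeast transcription factors, applied at about 100-200 nM to double-stranded universal all-10-mer Agilent arrays, were detected with fluorescent anti-GST. Scans were normalised with masliner. A modified Wilcoxon-Mann-Whitney statistic, the E-score, was assigned to each ungapped eight-base word pooled with its reverse complement by the Universal PBM Analysis Suite.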

Sequence	PBM E-score
AATTGACC	0.0241
ATTACAAT	0.0893
AAGTTGAA	0.0758
GGCCACCC	-0.214
GGCTGTAA	-0.0501
AGCCCTGG	-0.252
CGGAATAC	0.186
AGTAATTC	0.318
GTAATAGA	0.17
GAAGTGAA	0.155
CTAATTTA	0.257
CAGTATCA	-0.0137
AAAATAAT	0.319
AACAACTA	0.147
TATTACGA	0.297
ACCAGCAT	0.0255
ACTTTGGA	0.156
ATTTCCTG	0.3
ACTTACCA	0.0956
TATTTAAA	0.301
TAAATAAA	0.301
TAGGAATA	0.194
ACTATTAG	0.111
CAGATTAG	-0.134
AAGTTTAC	0.154

Sequence	PBM E-score
GAGAATGA	0.122
CCGGAACG	-0.0381
CTGGAATC	-0.00413
CAATATTA	0.27
GGGAAGAA	0.256
TATTTTAA	0.26
CATTACTC	0.11
AAATAAAA	0.233
CTGCAAAA	0.022
AGTATTAA	0.295
AAATAACT	0.294
TAAACTGA	0.136
AATAATGT	0.183
TTGGAAAA	0.298
TATTTACA	0.21
TCAAATAA	0.202
AAAATAGT	0.225
GATTAATA	0.328
ACAATTAA	0.302
ACGCAACG	0.0621
CATTTTAG	0.234
GTTATTTA	0.258
ACTCCTCC	-0.182
CTTTATTC	0.192
TCGGAACA	0.387

Sequence	PBM E-score
GACCGGTC	-0.181
ATCTTGAA	0.187
CACTTTAG	0.112
ACGACCAG	-0.158
TGGATACA	0.0503
AGCCTCTA	-0.114
CATAGGAA	0.0524
GAATACTA	0.204
GAATAATC	0.379
AGTACCGG	-0.182
GCTATTCC	-0.0267
ACGGGAAT	0.0676
AGATTCTA	0.106
AATCCAGC	0.0372
ACAATTTA	0.225
CATAATTC	-0.00123
ATGTGGAA	0.235
AATTAGTC	0.212
CCTCCTAC	-0.107
CCTAGATA	-0.0707
CGCACTAA	0.0977
ATTATTTC	0.332
CGAATTAA	0.112
TCACTACA	0.243
CAGATAAA	0.194

Sequence	PBM E-score
GACCAGGC	-0.164
AAACGGAA	0.341
ATAGTTCC	0.25
AGGACGGC	-0.235
AGACTGTA	-0.175
AAGCTAAA	0.107
ATGGGATC	-0.0796
CGGGGAAA	0.212
TAATTAAA	0.276
CCTACCGC	-0.292
ATCTACTC	0.127
TTAAACAA	0.226
TACGACTA	0.0548
GGAACAAC	0.454
AGCATAAA	0.141
AATTTACT	0.311
AGATTATC	0.301
TGGGAACA	0.111
GTTTTATA	0.0686
ATAATCAT	0.292
ATGGTCAA	0.198
AAAGGATG	0.163
ACTTGATG	0.218
AAGGAACA	0.283
AAAATTTC	0.132

Sequence	PBM E-score
TGGATCAA	0.377
ATTTTGTC	0.187
CACCGTGG	-0.311
AAATATGC	0.237
GAACAATC	0.323
AGGGATCA	0.169
GTTCACAA	0.18
AAACGCAG	-0.0761
TAGCAATA	0.16
AGTTTTTA	0.181
ATGGAAAA	0.32
AAATATTG	0.274
ACAACCAC	0.0628
ATTGAATA	0.305
ATTTCTTG	0.198
AAAGATAA	0.299
AAGAGTAT	0.00192
CGACGTAG	-0.223
GTATAATA	0.207
GTAGATTA	0.216
CCTGAGCA	-0.075
AGGGTGAT	-0.055
GGCATAAA	0.167
ATTAACCA	0.0788
AAATAGTG	0.292

Sequence	PBM E-score
ATACGTGC	-0.058
GGATAGTA	0.206
AATAGTTG	0.207
AAAGTTGG	0.0498
ACTAACCA	0.11
ATGGAACA	0.182
ATTAACTG	0.333
TAACGGAA	0.153
ACAATTAG	0.0047
ACTGCACC	-0.018
GAACATCC	0.303
AAGCGCAG	0.127
ATTTCTCC	0.404
AAAATACA	0.254
AATATACT	0.279
ATATATAG	0.332
ATATTTTG	0.234
AGCAGAGC	-0.0843
CCACTACC	-0.149
ATTTCTTC	0.313
AGAGGTGG	-0.156
TGATAACA	0.176
AATATCGT	0.33
AACAGTAA	0.173
GGGATTAC	-0.103

Sequence	PBM E-score
GGAAATCC	-0.00538
ATTCGAAA	0.12
CCAGAGCA	-0.0441
GGCTAGGA	-0.106
GTGGATTA	0.164
TGAGGACA	0.00432
CAGGAACC	-0.122
CTTGAAAA	0.207
CTATTTCC	0.276
AAAGTTGC	0.0307
CGACTGCA	-0.126
AAATAGTC	0.0679
TAGTAATA	0.241
TCATCGGA	0.109
AACTAATT	0.293
AGGTCTGC	-0.104
TGAATTAA	0.226
CGGATATC	0.0386
CCGCTCAG	-0.111
AAAATACG	0.171
GCACTGTA	0.0862
AGTTATGA	0.0811
ATATAAAT	0.34
AAAATATC	0.304
ACTAGGGA	-0.159

Sequence	PBM E-score
AGCCCTCG	-0.314
ACTGCTAC	0.0898
AGTTATTC	0.345
CTAGACCC	-0.194
GACAGCAC	-0.00022
TAGGAACA	0.316
CACTTGTC	-0.0719
GGAAATAA	0.284
AAGGGGCT	-0.163
GTCTTTGA	-0.0431
AGACAAAT	0.129
AAATAATC	0.341
CCACAAAC	0.077
TCATATAA	0.179
CATTTTAA	0.16
AACTACTA	0.298
CGATACAA	0.165
ACCAAGTC	0.139
GGTTAAAA	0.0924
CCTTGGGA	0.021
AAAAATTA	0.302
CAATATCA	0.171
ATAGCTGG	-0.0109
CTCCGTTC	-0.0235
AGGAAAAT	0.379

Sequence	PBM E-score
ATTTCCTC	0.176
ACGGAAAC	-0.12
GAGCAAAA	0.0833
GTTAATTA	0.266
AACTATAT	0.335
AATAAAAG	0.0821
AGGGGAAA	0.0237
AGCAAGCC	-0.126
CAAGGAAA	0.162
AAAAAAGC	0.171
AAATGATT	0.273
GTGTTCCA	-0.0466
CTTAAACA	0.104
ATTTCCGC	0.15
GCGCTGAA	-0.0684
ACGACTCC	0.0443
ATGAACAC	0.0659
CCAGAAAG	0.171
AACAAACT	0.341
AAGGAAAT	0.185
AAACATCC	0.192
ATATTTAG	0.321
ATCGTTCC	-0.196
CCAAAGAG	-0.0366
ACGAAAAT	0.259

Sequence	PBM E-score
ACAAGTTA	0.185
AAAATCAT	0.31
AACAATAA	0.258
AACCATTC	0.166
AATATTGC	0.223
AGAACTAG	-0.084
AGCTTAGA	-0.0294
AACAATAT	0.375
CAGTAATC	-0.0846
AAAATAAA	0.319
GCAGCGTA	-0.106
TCGATACA	0.298
ATTCGGAA	0.269
CATTAAAA	0.319
AATTAAGA	0.171
CTTCGTAC	-0.103
AGAAATCC	0.0392
ATAAACAT	0.289
ATTATAAT	0.205
AAAAACCT	0.307
CCATACGA	0.0671
ATTTCCGA	0.247
CCCAGTGA	-0.194
ATATTGTC	0.215
TACTACTA	0.335

Sequence	PBM E-score
CCAAATTA	0.269
CATTAAAC	0.13
AATACAAG	0.252
ACGGCTTG	-0.0473
ATGTATTG	0.266
AACAAGTG	0.127
ACATGTTA	0.289
AGTGAAAA	0.183
CAAGTTAA	0.068
ATTGAGTC	-0.0117
ACCTACCG	-0.0859
CCCTTTGC	-0.134
AAATAGTT	0.227
ATTTACAC	0.00495
ATAGATTA	0.329
GGGAAAAA	0.453
GAAATTAA	0.294
AATAACCG	-0.0165
ATTTAATA	0.325
TACTTATA	0.12
ATTAACAC	0.368
AACACAAC	0.116
ATAATTCC	0.348
ATTAGTTA	0.344
CCAGGGCA	-0.266

Sequence	PBM E-score
GCTTATGA	-0.0277
CTCTATCA	-0.0434
CAAATTAA	0.212
ACTAGTCG	-0.166
CATAACTC	0.0871
GAATTCTA	0.176
TACTGCCA	0.038
GATACCAC	0.066
ATTACTGA	0.169
AGATTTTA	0.109
ACTACTGG	0.017
AATTATTC	0.423
CAAAGTAA	0.186
AAACGGAC	-0.102
AGTTAAAA	0.298
AATTAAAC	0.377
GTGGATCA	0.0654
ATTTTGTG	0.291
ATTCGTGG	0.0347
CTAATCTC	-0.0112
TACGGGGA	-0.183
ATCTTTAA	0.299
AACAACTC	0.0616
CAGAGCGA	0.105
ACGGGCAT	-0.108

Sequence	PBM E-score
GCGGGAAA	0.128
TCTTATAA	0.0725
AAATTAGT	0.206
CATATTCC	0.0424
TACGAGTA	0.297
CGGACAAA	0.297
GCGGGACA	-0.243
TGCATAAA	0.218
GGTTGCAC	-0.131
CTTCGCCC	-0.143
ATTGAGTA	0.29
AATTTACG	0.232
GCGCACAA	-0.0152
GGCCTTGA	-0.0647
CGATCAAC	-0.144
GATTAACA	0.396
AAGATTAC	0.101
TCGATTAA	0.288
AAAATCTA	0.289
TACAAACA	0.29
AGAATATA	0.134
AATTTCCC	0.226
CATTTATC	0.278
TATCCGCA	0.306
ATATTAAT	0.314

Sequence	PBM E-score
CTGGAACC	-0.209
ATTAAAGA	0.327
CGCCCCAA	-0.118
GACGATTA	-0.0748
TGTTAAAA	0.226
AAGAATAG	0.204
GGAACATA	0.313
ACGACGTA	0.0878
ACAACTGT	0.106
GAATATCA	0.259
GATGATCC	0.4
AATTTAAG	0.211
ATCTATTC	0.132
CATAATAA	0.131
GTCTGACA	0.00461
CTTCAGAA	-0.028
GGAATTAC	0.291
CACTGTTC	-0.00287
CCAAAACA	-0.026
AATAAAAT	0.304
ATGATCCC	0.244
CCAATTTA	0.203
CGGAAATC	0.067
